Assay outcomes: PubChem, National Center for Advancing Translational Sciences (NCATS)
SMN2 splice up = enhancers of SMN2 splice variant expression; 210,000 compounds, 2.8% hits; HEK293 SMN2-luciferase splicing reporter, luminescence, 30-36 h; Potency, µM (doses to about 46.1 µM), inactives show at the top dose activity change, positive = activation, hits mostly activators; note: % of control where 0% means no effect; nearly all actives have a fitted effect of over 55% in size
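qHTS luciferase splicing reporter: luminescence rises when SMN2 exon 7 is included in transfected HEK293 cells. Compound exposure lasted 30-36 h at 37C, with 4.5 mM final sodium butyrate as control, followed by a ONE-Glo read.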
ELG1 genotoxic = induces genotoxicity in HEK293T cells with luciferase-tagged ELG1; Potency, µM (top dose mostly 46 µM), for the others: at the top dose activity change, positive = activation, most hits filed as activators; HEK293T ELG1-luciferase reporter, luminescence, 16 h; AID 504466; 330,000 compounds, 1.3% hits; note: % of control where 0% means no effect; nearly all actives have a fitted effect of over 60% in size
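Cells (2,000/well) expressing the ELG1-luciferase fusion are dosed by pin tool and kept 16 hr at 37 °C, 5% CO2. Signal comes from ONE-Glo luciferase reagent after 30 min at room temperature.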
FLuc counter = firefly luciferase modulation, counter-screen for miR-21 project | purified FLuc, Km substrates, luminescence inhibition | Potency, µM (titrated, usually from 57.5 µM), without a hit: top-dose activity change, negative = inhibition, actives largely listed as inhibitors | 360,000 compounds, 6.9% hits | AID 588342;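 note: plate controls were vehicle for no effect and reference inhibitor for full effect; nearly all actives have a fitted effect of over 55% in size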
Target sequence (P08659 whole entry, looked up): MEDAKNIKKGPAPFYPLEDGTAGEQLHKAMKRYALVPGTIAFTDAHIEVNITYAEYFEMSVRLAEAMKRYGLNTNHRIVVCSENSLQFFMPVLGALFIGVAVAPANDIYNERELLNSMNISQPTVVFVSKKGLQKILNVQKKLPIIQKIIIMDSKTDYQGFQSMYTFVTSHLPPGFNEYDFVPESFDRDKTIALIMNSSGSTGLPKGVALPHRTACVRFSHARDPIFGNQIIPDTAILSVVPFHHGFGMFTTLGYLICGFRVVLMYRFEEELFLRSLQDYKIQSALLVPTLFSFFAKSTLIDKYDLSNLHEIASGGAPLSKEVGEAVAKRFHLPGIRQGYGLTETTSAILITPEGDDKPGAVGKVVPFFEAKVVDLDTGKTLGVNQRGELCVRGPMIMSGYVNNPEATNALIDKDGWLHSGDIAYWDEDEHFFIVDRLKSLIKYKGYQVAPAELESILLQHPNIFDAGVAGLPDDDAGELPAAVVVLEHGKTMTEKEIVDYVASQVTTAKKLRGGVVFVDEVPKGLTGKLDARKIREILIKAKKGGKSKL
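Purified P. pyralis luciferase (10nM final) with 10uM D-luciferin and 10uM ATP (Km levels) in 50mM Tris acetate pH 7.5, 10mM Mg acetate, 0.01% Tween-20, 0.05% BSA; qHTS 6-point titration, ~60 µM downward; luminescence read.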
Rab9 promoter act = Rab9 promoter activation | Huh7 Rab9 promoter-luciferase reporter, luminescence, 24 h | Potency, µM (doses to about 9.22 µM), for the others: at the top dose activation, negative = inhibition, most hits filed as activators | 320,000 compounds, 2.8% hits; note: % of control where 0% means no effect; nearly all actives have a fitted effect of over 60% in size
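Cell-based reporter: Huh7 stable for Rab9 promoter-driven luciferase, plated in reduced-serum medium with 10% FBS at 1500 cells/well, compound-treated 24 h at 37 °C, luminescence read after 10 min reagent.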
uPA surface inh = inhibitors of cell surface uPA generation; cell surface uPA generation assay, qHTS; Potency, µM (titrated, usually from 38.3 µM), without a hit: at the top dose activity change, negative = inhibition, hits mostly inhibitors; 330,000 compounds, 0.31% hits; active = well fitted inhibition curve with a large enough effect; inconclusive = small, poorly fitted or top-dose-only effect; inactive = no such curve, though single readings can be large or run the other way; tested in mouse RAW 264.7 cells; note: % is set by controls: 0 for no effect and ±100 for the full control effect; nearly all actives have a fitted effect of over 55% in size
NPC1 promoter act = activates the NPC1 promoter; Huh7 NPC1 promoter luciferase reporter, 24 h; Potency, µM (top dose mostly 9.22 µM), without a hit: at the highest dose activation, hits mostly activators; 320,000 compounds, 2.4% hits; AID 485313; note: % of control where 0% means no effect; nearly all actives have a fitted effect of over 60% in size
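Compounds in DMSO were transferred onto Huh7 NPC1-luciferase reporter cells pre-incubated 2 h; after 24 h at 37 °C, Amplite reagent was dispensed and luminescence recorded 10 min later.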
* marks the source's active call; other numbers are inactive results; [ ] = dose if it differs, or a comment. Compounds with a hit are over-represented: about 7.3% of the library has one in this group of screens. Unless noted, calls come from the whole dose curve; as a rule, active = well fitted curve in the direction sought with a large enough effect; inconclusive = small, poorly fitted or top-dose-only effect, or another doubt; inactive = no such curve, though single readings can be large; an effect the other way counts as inactive or inconclusive. Potency is the fitted concentration of half-maximal effect.

CCOc1ccc(-c2cc(C(=O)O)c3ccccc3n2)cc1 was read as SMN2 splice up 11µM*, ELG1 genotoxic 3.3µM*, FLuc counter 0.67µM*, Rab9 promoter act 1.6µM* and NPC1 promoter act inconclusive.
For COC(=O)c1ccc(OC(=O)/C=C/c2ccco2)cc1 the results were ELG1 genotoxic 3%, FLuc counter 2.4µM*, Rab9 promoter act 1%, uPA surface inh 2% and NPC1 promoter act 0%.
For O=C(CCCn1c(=O)c2sccc2n(Cc2c(F)cccc2Cl)c1=O)NCc1ccccc1 the results were SMN2 splice up 21% and FLuc counter 1%.
O=C(NCC1CCCO1)c1csc(Nc2cccc3ccccc23)n1 (configuration not stated) was read as ELG1 genotoxic inconclusive, FLuc counter 21µM*, Rab9 promoter act -28%, uPA surface inh -99% and NPC1 promoter act -30%.
`COC(CNc1ncnc2sc(-c3ccccc3)cc12)OC` gave ELG1 genotoxic -1%, FLuc counter inconclusive, Rab9 promoter act -1%[1.84 µM], uPA surface inh -8% and NPC1 promoter act 9%.
`Cc1cc(=O)[nH]c(N=N/C(=N/Nc2ccccc2C)c2ccccc2)n1` gave SMN2 splice up -94%, ELG1 genotoxic 4%, FLuc counter -20%, Rab9 promoter act -29%, uPA surface inh -9% and NPC1 promoter act -16%.
For O=C(N/N=C\c1ccccn1)c1cccc(C(=O)N/N=C\c2ccccn2)n1 the results were uPA surface inh 0%.
NNC(=O)c1nc[nH]c1C(=O)Nc1ccccc1 was read as ELG1 genotoxic -6%, FLuc counter -11%, Rab9 promoter act -14%, uPA surface inh 8% and NPC1 promoter act 0%.
CCCCCC[C@@H]([C@@H](C)O)n1cnc2c(N)ncnc21 was read as SMN2 splice up 25%, Rab9 promoter act 6%[46.1 µM], uPA surface inh -15% and NPC1 promoter act -4%[46.1 µM].
For CC(=O)N1CCC2(CC1)CN(C(=O)Nc1cccc(C#N)c1)C2 the results were SMN2 splice up -6%.
For CCOC(=O)c1sc(NC(=O)c2ccc3nc[nH]c3c2)nc1C the results were ELG1 genotoxic inconclusive, FLuc counter 5.4µM*, Rab9 promoter act 2%, uPA surface inh -1% and NPC1 promoter act -7%.
For Cc1ccc(S(=O)(=O)N2CCOCC2)cc1C(=O)OCC(=O)c1ccc(Br)cc1 the results were ELG1 genotoxic -3%, FLuc counter 3.8µM*, Rab9 promoter act -4%, uPA surface inh -3% and NPC1 promoter act 0%.
`CCOc1cccc(C(=O)Nc2cccc(-c3nnc(-c4ccccc4)o3)c2)c1` gave SMN2 splice up -15%, ELG1 genotoxic -9%, FLuc counter 6.7µM*, Rab9 promoter act 6%, uPA surface inh 6% and NPC1 promoter act 1%.
O=C(c1cc(-c2ccccc2O)on1)N1CCCCC1 was read as SMN2 splice up 20µM* and FLuc counter 8.5µM*.
For CCN1CCN(C(=O)c2cc(-c3ccc(Cl)s3)nc3ccccc23)CC1 the results were ELG1 genotoxic -6%, FLuc counter 19µM*, Rab9 promoter act -1%, uPA surface inh -20% and NPC1 promoter act -2%.
COc1cccc(/C=N/N2CCN(c3ccccc3OC)CC2)c1 was read as SMN2 splice up 13µM*, ELG1 genotoxic 16µM*, FLuc counter 12µM*, Rab9 promoter act 3.2µM* and NPC1 promoter act inconclusive.
Screening COc1cccc(/C=C2\Oc3ccc(O)cc3C2=O)c1O returned ELG1 genotoxic inconclusive, FLuc counter 3.4µM*, Rab9 promoter act inconclusive, uPA surface inh -7% and NPC1 promoter act inconclusive.
`CCOC(=O)Cn1nc(NC(=O)c2ccc3c(c2)OCO3)cc1C` gave ELG1 genotoxic 15%, FLuc counter inconclusive, Rab9 promoter act -4%, uPA surface inh inconclusive and NPC1 promoter act -1%.
Screening Cc1[nH]ncc1-c1nc2ccccc2[nH]1 returned ELG1 genotoxic -5%, FLuc counter -18%, Rab9 promoter act 6%, uPA surface inh 0% and NPC1 promoter act 1%.
`COc1cccc(CC(=O)Nc2ccc3c(c2)OC2(CCCC2)O3)c1` gave ELG1 genotoxic 3%, FLuc counter 13µM*, Rab9 promoter act 22%, uPA surface inh -23% and NPC1 promoter act 17%.
CCc1c(C)sc(NC(=O)c2cc(CC(C)C)on2)c1C#N was read as SMN2 splice up -11%, ELG1 genotoxic 0%, FLuc counter -11%, Rab9 promoter act -2%, uPA surface inh -17% and NPC1 promoter act 2%.
COc1ccc(-c2nnc(NC(=O)c3cc(C)on3)s2)cc1 was read as SMN2 splice up inconclusive, ELG1 genotoxic inconclusive, FLuc counter 12µM*, Rab9 promoter act -1% and NPC1 promoter act 9%.
`Cc1nc(C(=O)Nc2ccc(Cl)cc2)sc1C1(C)CC(c2cccc([N+](=O)[O-])c2)=NO1` (configuration not stated) gave uPA surface inh 7%.
Cc1ccc(NC(=O)c2oc3ccccc3c2NC(=O)C2CCCO2)cc1C (configuration not stated) was read as SMN2 splice up 13µM*, ELG1 genotoxic 7%, FLuc counter inconclusive, Rab9 promoter act 2.5µM*, uPA surface inh 0% and NPC1 promoter act 2.8µM*.
`Cc1ccc(-c2ccc(NC(=O)C3C4C=CC(C4)C3C(=O)O)cc2)o1` (configuration not stated) gave SMN2 splice up -28%, ELG1 genotoxic 15%, FLuc counter 15µM*, Rab9 promoter act 3.2µM*, uPA surface inh -4% and NPC1 promoter act 3.5µM*.
For Cc1cc(S(=O)(=O)Nc2ccc3c(c2)n(C)c(=O)n3C)ccc1F the results were SMN2 splice up -35%, ELG1 genotoxic inconclusive, FLuc counter 2%, Rab9 promoter act -5%, uPA surface inh -12% and NPC1 promoter act -5%.
For CCOC(=O)c1cccc(NC(=O)c2sc3nc[nH]c(=O)c3c2C)c1 the results were FLuc counter 15µM*.
CC#CCN1c2ccccc2[C@]23C[C@@H](C(=O)OC)N(S(=O)(=O)CCCC)C2=NC(C(=O)OC)=C(C(=O)OC)[C@H]13 was read as SMN2 splice up -8%[9.22 µM].
